According to publication PMC5540273 (PLoS ONE, 2017):
pKd: −log10 of the molar value.

Experiments:
[1] = tested on: T1, RSK1(Kin.Dom.2-C-terminal)
T1 construct: gene RPS6KA1

[2] = tested on: T2, RSK2(Kin.Dom.1-N-terminal)
T2 construct: gene RPS6KA3

[3] = tested on: T3, RSK2(Kin.Dom.2-C-terminal)
T3 construct: gene RPS6KA3

[4] = tested on: T4, RSK3(Kin.Dom.2-C-terminal)
T4 construct: gene RPS6KA2
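Also: kd values determined as follow-up on hits from a single-replicate KINOMEscan panel screen.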

SMILES: C[C@@H]1CC[C@H](C(=O)NC2CCCCC2)CN1c1cc(-c2ccc3c(N)n[nH]c3c2)nc(N)n1 [GSK2291363]
- pKd (ROCK1): 6.68
- pKd (ROCK2): 6.82

SMILES: CCc1nc(-c2cccc(C)c2)c(-c2ccncc2)s1
- pKd [1]: 6.60

SMILES: COc1cc(Nc2ccnc3ccc(C(F)(F)F)cc23)cc(OC)c1OC [GW577382]
- pKd [2]: < 5.00

SMILES: Nc1nc(-c2ccccc2F)c(-c2ccnc3ccccc23)s1 [GW560459]
- pKd [3]: 6.10

SMILES: O=C(Nc1ccc2c(c1)OCO2)NC1CCN(c2ccnc(NCc3ccc(F)cc3)n2)CC1 [GSK1379859]
- pKd [3]: < 5.00

SMILES: CC(C)(C)c1ccc(C(=O)Nc2cn3cc(-c4ccccc4)ccc3n2)cc1
- pKd [4]: < 5.00

SMILES: Cl.NS(=O)(=O)c1cccc(Nc2cc(-c3ccc(F)cc3)n[nH]2)c1 [GW824645]
- pKd (SGK2): < 5.00

SMILES: COc1cc2ncn(-c3cc(OCc4ccncc4Br)c(C(N)=O)s3)c2cc1OC [GW854278]
- pKd (SLK): 6.17

SMILES: COc1ccc(CNC(=O)NC2CCN(c3ccnc(Nc4ccc(F)cc4)n3)C2)cc1 (stereo not shown) [GSK1379706]
- pKd (SRPK2): < 5.00
